# Hits are enriched below; roughly 3.5% of the tested compounds scored in any of these assays.
# FBW7 activator = activators of human E3 ligase FBW7 | 650,000 compounds, 0.13% hits | AlphaScreen FBW7–phospho-cyclin E peptide binding, activator screen | Q969H0 | normalized activity (activation), % at 26.1 µM | AID 1259310; in the data active means normalized activity above about 1.9%;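 further: purified mutant Fbw7 with reduced substrate affinity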
# Target sequence (Q969H0 whole entry, looked up): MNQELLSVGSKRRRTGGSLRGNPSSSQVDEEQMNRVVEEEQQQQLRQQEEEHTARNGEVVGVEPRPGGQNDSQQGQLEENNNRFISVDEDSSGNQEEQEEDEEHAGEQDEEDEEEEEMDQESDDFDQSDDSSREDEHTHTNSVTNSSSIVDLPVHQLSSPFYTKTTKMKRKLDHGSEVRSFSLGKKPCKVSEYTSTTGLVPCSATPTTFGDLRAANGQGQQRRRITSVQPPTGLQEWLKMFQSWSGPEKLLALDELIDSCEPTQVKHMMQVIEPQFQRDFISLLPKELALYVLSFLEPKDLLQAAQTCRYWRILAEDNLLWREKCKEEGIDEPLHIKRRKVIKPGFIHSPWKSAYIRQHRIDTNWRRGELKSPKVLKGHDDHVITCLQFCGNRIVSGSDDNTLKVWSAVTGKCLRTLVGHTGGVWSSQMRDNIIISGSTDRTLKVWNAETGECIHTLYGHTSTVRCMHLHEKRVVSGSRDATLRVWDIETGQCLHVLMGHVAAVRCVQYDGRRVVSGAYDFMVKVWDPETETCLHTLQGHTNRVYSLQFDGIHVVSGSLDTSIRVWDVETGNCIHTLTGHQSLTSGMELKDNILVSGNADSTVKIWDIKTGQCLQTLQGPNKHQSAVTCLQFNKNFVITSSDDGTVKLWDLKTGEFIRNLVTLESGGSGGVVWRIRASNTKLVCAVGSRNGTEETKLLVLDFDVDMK
# MITF inh = inhibitors of human MITF | O75030 | AlphaScreen MITF homodimerization, bead proximity signal | inhibition, % at 2.6 µM | 650,000 compounds, 0.91% hits | AID 1259374; in the data active means inhibition above about 50%;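 further: 0% = vehicle wells with protein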
# GPR151 ag = activators of human GPR151; activation, % at 11.2 µM; PathHunter beta-arrestin GPR151 cells, luminescence; Q8TDV0; AID 1508602; 650,000 compounds, 1% hits; in the data active means activation above about 4.9%;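 further: 0% = median of compound wells and 100% = cells with positive control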
# TEAD-YAP inh = TEAD-YAP interaction inhibition | HEK-TIYL cells, TEAD-Gal4/YAP UAS-luciferase luminescence | inhibition, % at 9.12 µM | 640,000 compounds, 1.4% hits; in the data active means inhibition above about 32%;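 further: 0% = median of test compound wells and 100% = reference inhibitor wells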
# MITF confirm = confirmation of human MITF inhibitors; shares compounds with MITF inh; AlphaScreen MITF homodimerization, biotin/His-MITF beads; inhibition, % at 2.6 µM; 4,700 compounds, 16% hits; AID 1259372;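 active means inhibition above a cutoff derived from the DMSO control wells, cut at about 28% in these data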;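 further: 0% = MITF dimer wells with DMSO only; inhibitors lower the bead chemiluminescence by keeping MITF from dimerizing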
# AS interf DR = counter-screen: compounds optically interfering with AlphaScreen. shares compounds with MITF inh. AlphaScreen optical interference counterscreen, cell-free. 480 compounds, 6% hits. IC50, µM. AID 1259373; call rule not given here
# AS interf ctr = optically interferes with AlphaScreen signal; shares compounds with MITF inh; LysRS AlphaScreen counterscreen, signal interference, triplicate; inhibition, % at 2.6 µM; 4,700 compounds, 7.6% hits;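 active means inhibition above a cutoff derived from the DMSO control wells, cut at about 30% in these data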
# An asterisk follows results filed as active; x = no result given.
SMILES,FBW7 activator,MITF inh,GPR151 ag,TEAD-YAP inh,MITF confirm,AS interf ctr,others
COC(=O)c1cc(-c2ccsc2)no1,0,-7,-1,-2,x,x,
O=C1CNC(=O)N1C12CC3CC(CC(C3)C1)C2,0,-5,0,6,x,x,
CCOc1ccc(CN2CCC(N3CCCC(C)C3)CC2)cc1 (centres undefined),0,53*,0,-3,1,0,
C/C=C/c1ccc(OCC(O)CN2CCN(Cc3ccc4c(c3)OCO4)CC2)c(OC)c1 (centres undefined),0,64*,2,6,15,14,
COc1ccc(C2C(C(=O)N3CCOCC3)c3ccccc3C(=O)N2Cc2ccc(F)cc2)cc1 (centres undefined),0,3,0,6,x,x,
Clc1ccc(OCCN2CCNCC2)c(Cl)c1,0,45,1,5,x,x,
CCOC(=O)c1ccc(-n2c(C)cn3c4c(=O)n(C)c(=O)n(C)c4nc23)cc1,0,-6,1,-1,x,x,
COCCn1nnnc1C(C(C)C)N1CCSCC1 (centres undefined),0,59*,0,5,12,12,
COc1ccc(C2Nc3ccccc3NC3=C2C(=O)NC3)cc1 (centres undefined),0,9,-2,-61,x,x,
COc1ccc(-n2nnnc2SCc2csc(Nc3ccc(C)cc3)n2)cc1,0,-1,0,9,x,x,
CC1=CC2=NC(Cc3ccccc3)(NC(=O)c3ccccc3)C(=O)N2C=C1 (centres undefined),1,3,0,3,x,x,
O=c1[nH][nH]c(=O)c2c(N=Cc3cc(Cl)cc(Cl)c3O)cccc12,0,-7,1,-3,x,x,
CC(=O)Nc1ccccc1C(=O)C(=O)Nc1ccc(C(=O)NCc2ccc(F)cc2)cc1,1,10,0,5,x,x,
COc1ccc(CCNc2nc(N3CCN(c4ccccn4)CC3)nc3c2ncn3-c2ccsc2)cc1,0,0,1,3,x,x,
CCN1CCN(CCOc2ccc(OCc3ccccc3)cc2)CC1,0,69*,1,-32,9,14,
CC(=O)c1ccc(NC(=O)CN2CCN(c3ccccc3F)CC2)cc1,0,28,0,12,x,x,
Cn1c2c(c(=O)n(C)c1=O)C(c1ccccc1)C1=C(CC(C)(C)CC1=O)N2 (centres undefined),0,10,3,10,x,x,
Cn1c(=O)c2ccccc2n2c(SCC(=O)NC3CCCCC3)nnc12,0,73*,1,4,2,15,
C/C(=N\NC(=O)c1cc(C(C)C)[nH]n1)c1ccncc1,0,2,3,-21,x,x,
COc1ccc(C2Nc3ccccc3NC3=C2C(=O)CC(c2ccc(Cl)cc2)C3)cc1OC (centres undefined),0,3,2,-1,x,x,
Cc1c(-n2c(SC/C=C\Cl)nc3ccccc3c2=O)c(=O)n(-c2ccccc2)n1C,0,-4,-1,-3,x,x,
O=C(CSc1cccc2cccnc12)N1CCCCC1,0,-8,0,-19,x,x,
O=S(=O)(c1ccc2c(c1)N=Cc1c(nc3sccn13)O2)N1CCOCC1,0,6,0,-9,x,x,
NCCNC(CC(=O)Nc1cccc(Cl)c1Cl)C(=O)O (centres undefined),0,85*,0,4,19,33*,
Cc1cc(=O)oc2cc(OCc3ccccc3)c([N+](=O)[O-])cc12,0,-7,0,-5,x,x,
SMILES,FBW7 activator,MITF inh,GPR151 ag,TEAD-YAP inh,MITF confirm,AS interf ctr,others
COc1ccc(S(=O)(=O)N2CCC(N3CCN(c4ccccc4F)CC3)CC2)cc1,0,52*,0,9,7,-1,
O=P(OCCN1CCOCC1)(c1ccccc1)c1ccccc1,0,57*,2,-1,6,11,
CC1CCCCN1C(=O)c1ccc(Oc2cnccn2)cc1 (centres undefined),0,75*,0,-2,4,13,
COc1cccc(CN(CCN(C)C)Cc2ccccc2)c1OC,0,52*,0,4,-6,-3,
COc1ccc(OC)c(CN2CCN(Cc3cccc(Br)c3)CC2)c1,0,59*,0,0,18,18,
CC(=O)c1ccc(-c2ccc(C=C3C(=O)N(C)C(=S)N(C)C3=O)o2)cc1,0,-5,-1,-14,x,x,
C[C@H]1NC(=O)[C@H]2CN(C(=O)NC3CCCCC3)CCN2C1=O,0,75*,-1,-3,74*,-9,AS interf DR=>6.5
CNC(=O)c1ccncc1Nc1cc(Nc2ccc3c(c2)CC(=O)N3)ncc1C(F)(F)F,0,2,3,-7,x,x,
CC(Oc1ccc(O)cc1)(P(=O)(O)O)P(=O)(O)O,1,97*,2,x,96*,16,AS interf DR=>6.5
Cc1cccc(CN2CCN(CCCc3ccccc3)CC2)c1,0,69*,-2,3,-3,2,
Cc1ccc(NC(=O)C(Cc2c[nH]c3ccccc23)NC(=O)OC(C)(C)C)cc1 (centres undefined),0,62*,0,7,1,12,
CC(=O)c1ccc(OCCN2CCN(C)CC2)cc1,0,66*,-1,-3,11,20,
CN(C)S(=O)(=O)c1ccc(C(=O)N2C(=O)c3cccc(N)c3C2=O)cc1,0,2,1,3,x,x,
O=C(CN1Cc2ccccc2OC(c2ccccc2F)C1)NCC1CCS(=O)(=O)C1 (centres undefined),0,61*,0,5,2,2,
NC(=O)c1ccc(N=Cc2cc3c(cc2[N+](=O)[O-])OCO3)cc1,0,58*,-1,-6,76*,9,AS interf DR=>6.5
COc1cccc(C(=O)N2CCN(Cc3ccc(OC)cc3OC)CC2)c1,1,53*,0,6,-2,-3,
COc1cc(CN2CCC3(CC2)CC3C(=O)NCCc2ccccc2OC)ccc1F (centres undefined),0,2,0,3,x,x,
Cc1cc(C)cc(NCc2ccc3c(c2)OCO3)c1,0,67*,0,3,16,11,
COc1ccc(CN2CCN(Cc3cccc4ccccc34)CC2)cc1,0,57*,0,10,21,19,
CCOc1ccc(CN2CCN(Cc3ccc(OC)c(OC)c3OC)CC2)cc1,0,66*,-1,13,4,2,
C1=CC2CC1CC2CN1CCN(C2CCC(c3ccccc3)CC2)CC1 (centres undefined),0,63*,0,4,-16,4,
Cc1cc(NC(=O)C(C)NCCCN(C)C)no1 (centres undefined),0,63*,1,-1,2,12,
O=C(O)c1ccc(C(=O)O)c(-c2ccccc2)c1,0,8,0,3,x,x,
COc1ccc(OC)c(CN2CCN(CCCc3ccccc3)CC2)c1,0,66*,1,0,0,-3,
Cc1ccc(NC(=O)c2sccc2-n2cccc2)cc1,0,59*,1,8,5,17,
SMILES,FBW7 activator,MITF inh,GPR151 ag,TEAD-YAP inh,MITF confirm,AS interf ctr,others
CCN1CCN(C(=O)Cn2ncc3c(=O)oc4ccc(C)cc4c32)CC1,0,-14,1,-2,x,x,
CCOC(=O)CNC(=S)Nc1cccc(OC)c1,0,-2,-1,-1,x,x,
O=C(COC(=O)c1ccc([N+](=O)[O-])o1)Nc1ccc2c(c1)OC(F)(F)O2,0,82*,1,14,8,13,
O=[N+]([O-])c1ccccc1OCCOCCn1cnc2ccccc21,0,88*,0,-2,12,11,
Cc1ccnc(N2C3CCC2CC(O)(c2ccccc2)C3)n1 (centres undefined),0,53*,-1,8,12,13,
CCOC(=O)N1CCN(C(=S)Nc2ccc(OCC)cc2)CC1,0,102*,-1,2,64*,-6,AS interf DR=>6.5
COc1ccc(N(CC(=O)Nc2ccccc2C(F)(F)F)S(C)(=O)=O)cc1Cl,0,6,1,3,x,x,
C=CCc1ccccc1OCCCCN1CCN(C)CC1,0,57*,0,-4,-7,-4,
